Test results from PubChem BioAssay AID488841 (Sanford-Burnham Center for Chemical Genomics, 2010).
About 380 (27%) of roughly 1,400 compounds were called active. The list shows a part of the results. Unmarked numbers belong to inactive results.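 Rule for the calls: active = mean inhibition above 50% across duplicate retests at 10 µM; inactive = the rest.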

Test: yeast NALP1 reporter signal suppression – S. cerevisiae, luminescence, single concentration, NALP1 inhibitor project, confirmation (AID 488841);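 note: plate controls were DMSO in galactose medium for no effect and cells in plain SD medium for full effect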
Conditions: S. cerevisiae NALP1/ASC/Caspase-1 reporter, beta-gal luminescence; at 10 µM; active compounds read high

Going from `O=C(NC(=S)NCCCN1CCOCC1)c1ccc([N+](=O)[O-])cc1` to `CCCN1CCN(CCCNC(=O)CCNC(=O)Cn2ccc3ccccc3c2=O)CC1`, the inhibition falls from 40% to 35.5%.

Compared with `COc1ccc(Cc2nnc(SC)[nH]c2=O)cc1`, `CC(C)Oc1ccc(Cc2cnc(N)nc2N)cc1` is lower in inhibition: 22.6% for the first, 9.95% for the second.

Compared with `Cc1cc(C(C)(C)C)cc(C)c1S(=O)(=O)N1CC(=O)Nc2ccccc21`, `CC(C)(C)c1ccc(COn2c(=O)c(-c3ccco3)[n+]([O-])c3ccccc32)cc1` is lower in inhibition: 38.6% for the first, 12.9% for the second.

First: Cn1cccc1/C=N/N1CCN(Cc2ccc(Cl)cc2)CC1
Second: CN1CCN(C2=C(Cl)C(=O)N(CCc3ccccc3)C2=O)CC1
The inhibition of the first is lower: 31.7% for the first, 46.6% for the second.

First: COc1ccccc1-c1nnc2sc(COc3ccc(Cl)cc3)nn12
Second: CCOc1ccc(OCCSc2nc3ccccc3o2)cc1
The inhibition of the first is higher: 49.2% for the first, 42.4% for the second.

Compared with `CC1=C(C(=O)Nc2ccc(Cl)cc2)C(c2ccncc2)C(C#N)=C(SCC(N)=O)N1` (stereo not drawn), `Cc1ccc(NC(=O)CN(C)C(=O)COc2cccc3cccnc23)cc1` is lower in inhibition: 32.1% for the first, 25.3% for the second.

Compared with `CN(C)c1ccc(N2C(=O)CC(Sc3ccccc3C(=O)O)C2=O)cc1` (stereo not drawn), `CCN(CC)CCN1C(=O)c2ccccc2NC1c1ccc(N(C)C)cc1` (stereo not drawn) is higher in inhibition: 24.6% for the first, 25.7% for the second.

Compared with `CCOC(=O)CCCNC(=O)COC(=O)c1ccc(O)cc1`, `CCCCNC(=O)COC(=O)c1ccc(Cl)c(S(N)(=O)=O)c1` is higher in inhibition: 23.1% for the first, 25.9% for the second.

Compared with `CCN1c2ccccc2-c2nc3ccccc3n2C1c1cccs1` (stereo not drawn), `Cc1ncc(S(=O)(=O)c2ccccc2)c(-c2ccccc2Cl)n1` is lower in inhibition: 32.9% for the first, 10.2% for the second.

First: O=C(Oc1ccc(/C=N/NC(=O)c2ccccc2O)cc1)c1ccccc1
Second: CC(OC(=O)CC(NC(=O)c1ccccc1Cl)c1ccccc1)C(=O)Nc1cccc(Cl)c1Cl (stereo not drawn)
The inhibition of the first is higher: 30.9% for the first, 29.8% for the second.

Compared with `COc1ccc(/C=N\NC(=O)c2cc(OCC(F)(F)F)ccc2OCC(F)(F)F)cc1`, `COc1ccc(C(=O)/C=C/Nc2ccc([N+](=O)[O-])cc2C)c(OC)c1` is lower in inhibition: 25.5% for the first, 4.95% for the second.

Compared with `COc1ccc(N2C(=O)C3[C@@H](C2=O)C2(Cl)C(Cl)=C(Cl)C3(Cl)C2(OC)OC)cc1` (stereo partly drawn), `COc1ccc(NCc2ccc([N+](=O)[O-])s2)c(OC)c1` is higher in inhibition: 42% for the first, 49.1% for the second.

Going from `C=CCc1ccc(OCCCOc2ccc(C)cc2OC)c(OC)c1` to `C=CCNCCCCOc1ccc(Br)cc1C`, the inhibition rises from 30.9% to 41.7%.

Going from `CCCCN(C)C(=O)c1nc2ccccn2c1CNCCCn1ncc2ccccc21` to `CCCc1nc2ccc(NC(=O)c3ccco3)cc2c(=O)n1Cc1ccccc1Cl`, the inhibition rises from 16.4% to 27%.

Compared with `COC(=O)c1c(NC(=O)C2CCCO2)sc2c1CCC2` (stereo not drawn), `Cc1ccccc1OCC(=O)Nc1sc2c(c1C#N)CCC2` is lower in inhibition: 39.9% for the first, 16.7% for the second.

First: Cc1ccc(C(C)C)cc1OCCN1CCCC1
Second: Cc1ccc(OCCCCN2CCCCC2)c(Br)c1
The inhibition of the first is lower: 40.4% for the first, 41.6% for the second.

Compared with `CSc1ccc(CN(C)CC(=O)Nc2ccc(C)cc2Br)cc1`, `COc1ccc2c(c1)C1=NN(/C(C)=C/C(C)=O)C(c3ccc(F)cc3)C1CC2` (stereo not drawn) is lower in inhibition: 47.1% for the first, 42.4% for the second.

Compared with `O=C(O)CC1NC(=S)N(c2ccccc2)C1=O` (stereo not drawn), `O=c1oc2ccccc2nc1/C=C(O)/C=C/c1ccc(F)cc1` is higher in inhibition: 29.9% for the first, 33.8% for the second.

Going from `COc1cccc(NC2=C(Cl)C(=O)OC2OC(=O)c2ccco2)c1` (stereo not drawn) to `COc1ccccc1C(=O)Nc1nc2nc(-c3ccccc3)cc(=O)n2[nH]1`, the inhibition falls from 29.2% to 22.9%.

First: Cn1nc(NC(=O)C(C)(C)C)c2c(F)cccc21
Second: CC(C)(C)c1cc2cccnc2n1Cc1cccc(Cl)c1
The inhibition of the first is lower: 8.45% for the first, 35.9% for the second.

Going from `CC(NC(=O)c1ccc(F)cc1)C(=O)NC1=NCCS1` (stereo not drawn) to `CCN(C(=O)[C@@H]1CCCN1C(=O)c1cccs1)c1nc2cc(Cl)ccc2s1`, the inhibition rises from 22.1% to 46.8%.

Going from `N#C/C(=C\c1ccc([N+](=O)[O-])o1)c1nc2ccccc2[nH]1` to `Cn1c(/C(C#N)=C/C2CC=CCC2)nc2ccccc21` (stereo not drawn), the inhibition rises from 24.8% to 37%.

First: CCOc1nnc(C)c2c(C)n(-c3cccc(Cl)c3)nc12
Second: Clc1ccc2oc3c(Cl)ncnc3c2c1
The inhibition of the first is higher: 25.5% for the first, 23.1% for the second.

With `COc1ccc(/C=N/N2CCOCC2)cc1COc1ccc(Cl)cc1` the inhibition was 51.8% (active).
In the case of `CC[n+]1c(/C=C/N(C)c2ccccc2)n(-c2ccccc2)c2ccc(-c3nc4ccccc4s3)cc21`, the inhibition is reported as 55.8% (active).
With `CN(C)c1ccc(/C=C/c2ccc3ccccc3[n+]2C)cc1` the inhibition was 85.5% (active).
In the case of `CC[n+]1c(/C=C/c2ccc(N(C)C)cc2)ccc2ccccc21`, the inhibition is reported as 85.5% (active).
In the case of `O=C(C[n+]1ccc(C(=O)N/N=C/c2ccc(OCc3ccccc3)cc2)cc1)c1ccccc1`, the inhibition is reported as 58.6% (active).
With `O=C1C=CC(=O)N1c1ccc(OC(F)F)cc1` the inhibition was 59.8% (active).
For `COc1cc(C)ccc1OCCOCCOc1ccc([N+](=O)[O-])cc1`, the inhibition was 53.3% (active).
In the case of `Cc1ccc(C(=O)c2c(NC(=O)c3ccncc3)sc3c2CCCC3)cc1`, the inhibition is reported as 51% (active).
With `Cc1ccc(OCCCCN(C)Cc2ccccc2)c(Br)c1` the inhibition was 61.5% (active).
With `CCCCCOc1ccc(Br)cc1CSC(=N)N` the inhibition was 57.2% (active).
For `CC(=O)N1N=C(c2ccc3ccccc3c2)OC1(C)C`, the inhibition was 77.3% (active).
In the case of `O=C(Nc1ccc(Cl)c(Cl)c1)Oc1ccc(NC(=O)c2ccco2)cc1`, the inhibition is reported as 52.8% (active).
For `O=C1O/C(=C/c2ccccc2)c2ccccc21`, the inhibition was 73.8% (active).
In the case of `Cc1ccc(-c2csc(NC(=O)c3ccc(F)cc3)c2C(=O)O)cc1`, the inhibition is reported as 89.8% (active).
In the case of `N#C/C(=C/c1cccs1)c1nc2ccccc2[nH]1`, the inhibition is reported as 89% (active).
With `CN(C)CCN(C(=O)/C=C/c1cccs1)c1nc2c(F)cc(F)cc2s1` the inhibition was 51.6% (active).
With `CN(C)CCN(C(=O)/C=C/c1cccs1)c1nc2ccc(F)cc2s1` the inhibition was 72.1% (active).
